# Reference: the supplement of paper PMC6555819
# Tests used:
# Assay in all cases: PBM binding z-score (relative to random genomic background probes); higher = stronger binding; sequences stand for … in GC…GCGATTGACAGCGTAGAATGAAGG
# [1] = test system: FXR:RXRa (NR concentration 270 nM, RXRa partner concentration 90 nM)
# Summary of the method: (§1)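 The probes on custom Agilent 4×180K protein-binding microarrays were double-stranded, with 34-nt variable regions bearing direct-repeat seeds, single-nucleotide variants, half-site ablations and random human genomic background sequences. Incubation lasted 1 h with ligand-free nuclear receptor dimers in PBS pH 7.4, 2% milk, 0.02% Triton X-100, 1 mM DTT, 0.2 mg/mL BSA and 0.4 mg/ml salmon testes DNA. Antibodies against each partner (one per run) detected bound dimers, and fluorescence scans were regression-normalized. Binding z-scores take the random background probes as reference.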
# [2] = test system: LXRa:RXRa (NR concentration 270 nM, RXRa partner concentration 90 nM)
# Summary of the method: as §1
# [3] = test system: LXRa homodimer (NR concentration 270 nM)
# Summary of the method: as §1
# [4] = test system: LXRb:RXRa (NR concentration 270 nM, RXRa partner concentration 90 nM)
# Summary of the method: as §1
# [5] = test system: LXRb homodimer (NR concentration 270 nM)
# Summary of the method: as §1
# [6] = test system: PPARa:RXRa (NR concentration 270 nM, RXRa partner concentration 90 nM)
# Summary of the method: as §1
# [7] = test system: PPARg:RXRa (NR concentration 180 nM, RXRa partner concentration 90 nM)
# Summary of the method: as §1
# [8] = test system: PPARg:RXRa 270nM:90nM, anti-RXR (NR concentration 270 nM, RXRa partner concentration 90 nM)
# Summary of the method: as §1
# [9] = test system: PPARg:RXRa 30nM:10nM, anti-RXR (NR concentration 30 nM, RXRa partner concentration 10 nM)
# Summary of the method: as §1
# [10] = test system: PPARg:RXRa 90nM:30nM, anti-RXR (NR concentration 90 nM, RXRa partner concentration 30 nM)
# Summary of the method: as §1
# [11] = test system: PPARg:RXRa DBDmut IVT, anti-RXR (DBD mutation: RXRa K156A/R161A, NR concentration 270 nM, RXRa partner concentration 90 nM)
# Summary of the method: as §1
# [12] = test system: PPARg:RXRa IVT, anti-PPARg (NR concentration 270 nM, RXRa partner concentration 90 nM)
# Summary of the method: as §1
# [13] = test system: PPARg DBDmut:RXRa IVT, anti-PPARg (DBD mutation: PPARg1 K132A/R137A, NR concentration 270 nM, RXRa partner concentration 90 nM)
# Summary of the method: as §1
# [14] = test system: PPARg DBDmut IVT, anti-PPARg (DBD mutation: PPARg1 K132A/R137A, NR concentration 270 nM)
# Summary of the method: as §1
# [15] = test system: PPARg homodimer (NR concentration 180 nM)
# Summary of the method: as §1
# [16] = test system: PXR:RXRa (NR concentration 270 nM, RXRa partner concentration 90 nM)
# Summary of the method: as §1
# [17] = test system: PXR homodimer (NR concentration 270 nM)
# Summary of the method: as §1
# [18] = test system: RARa:RXR (NR concentration 270 nM, RXRa partner concentration 90 nM)
# Summary of the method: as §1
# [19] = test system: RARa homodimer (NR concentration 270 nM)
# Summary of the method: as §1
# [20] = test system: RARb:RXRa (NR concentration 270 nM, RXRa partner concentration 90 nM)
# Summary of the method: as §1
Sequence,PBM binding z-score [1],PBM binding z-score [2],PBM binding z-score [3],PBM binding z-score [4],PBM binding z-score [5],PBM binding z-score [6],PBM binding z-score [7],PBM binding z-score [8],PBM binding z-score [9],PBM binding z-score [10],PBM binding z-score [11],PBM binding z-score [12],PBM binding z-score [13],PBM binding z-score [14],PBM binding z-score [15],PBM binding z-score [16],PBM binding z-score [17],PBM binding z-score [18],PBM binding z-score [19],PBM binding z-score [20]
CGAACGAGGGCATTAGTTGATAGCAAATGCCGAT,0.0908,-0.0116,-0.501,-0.0875,-0.766,0.595,0.83,0.432,0.0228,-0.0505,2.78,1.35,-1.12,-0.313,-0.0468,0.174,0.377,0.239,-0.278,1.51
CGTCCAAGCTCAAAGGTCAGTGAAGAGATGACGG,3,2.95,0.546,2.8,0.14,3.99,3.03,4.16,2.1,3.97,0.0789,1.7,-0.175,-0.869,3.43,3.24,0.202,4.05,1.36,4.48
TCATATAGGTACATGCTAGGTGAAAGTCCGATCT,0.846,1.11,0.242,0.622,0.134,1.15,0.699,2.04,3.56,2.99,2.58,1.73,0.847,1.54,0.444,0.528,0.248,0.868,0.997,0.432
TCATATAGGTAATAGAGGTGAAAGTCGGCATCTA,1.47,1.99,0.555,1.43,0.0572,2.96,2.3,3.61,4.55,4.02,4.53,4.06,1.5,0.929,0.919,1.12,0.895,1.92,1.02,1.27
AGAATGATGTTATACGTAGATCAGGGAAGAAAGT,-0.301,-0.398,-0.0367,-0.288,-0.0572,-0.192,0.88,-0.156,0.198,-0.0681,-0.521,-0.0838,1.57,1.74,-0.218,-0.0656,0.403,-0.276,-0.0154,-0.18
TATACAGGGTCAAAGTCCAGAGTACGAATGTCGA,6.87,6.67,3.54,5.33,3.32,5.98,6.93,6.5,3.78,5.77,2.42,4.52,3.19,3.67,3.98,4.6,1.31,5.3,2,4.42
CGTCCAAGGTCAAGGGTCAGTGAAGAGATGACGG,7.75,5.84,1.02,5,0.392,6.46,8.85,7.9,6.12,7.94,3.08,5.28,0.202,-0.0608,5,5.97,1.43,8.23,1.5,5.81
GCGACTGGGGCATCAGTAGGTTACCATAACTTAA,-0.329,-0.299,-0.273,0.586,-0.678,1.55,1.69,1.5,0.0376,0.86,4.06,4.04,-0.43,-0.245,0.247,0.02,-0.313,0.416,-0.569,0.805
ACAGACAGGTGATGAAGGGAACTCAGGCTATCAT,-0.0225,-0.0438,-0.158,-0.298,-0.495,-0.115,0.754,0.00384,0.0362,-0.027,0.344,0.145,0.471,-0.0521,0.0738,-0.382,0.482,-0.121,0.0733,0.0899
CCTACTGGGCCATCGGGTCATTGATATCAACGTT,1.37,1.03,-0.0763,1.51,-0.423,3.29,3.03,4.12,1.34,3.22,3.69,5,0.365,-0.0654,1.81,1.9,-0.0623,2.47,-0.279,1.9
ATCGAAAGGTCGACGACGTGAGTATACACCGTTT,3.9,3.08,-0.00126,2.61,0.501,4.21,2.29,2.7,0.988,1.77,0.416,1.22,1.4,1.43,1.37,2.32,-0.182,3.07,0.0928,3.72
AGAACGAGGGCAACGAGTTGATAGCACGGGTGGC,0.357,0.068,-0.499,-0.258,-0.674,1.59,1.67,1.29,0.0508,0.609,3.47,3.2,0.361,-0.0508,-0.253,1.49,3.88,0.217,-0.868,2.23
AGAATGAGGTTACCAAACATCAGGGAAACGCTTG,2.02,2,-0.389,1.31,-0.323,3.21,2.42,2.19,1.04,1.8,4,3.04,1.44,0.505,0.76,0.954,-0.13,1.59,-0.309,1.82
GGAACGAGGGCAAAGATGATAGCATCTGTCGACG,0.376,0.281,-0.604,0.258,-0.642,2.65,3.63,4.6,2.92,4.39,3.87,3.02,-0.58,0.0962,0.289,0.215,-0.309,0.189,-0.373,1.98
